Screening data from PubChem BioAssay.
MEKK2mut PB1 HTS: signal of MEK5 binding to mutant human MEKK2 PB1 domain | bead flow cytometry, Alexa488-MEK5 binding to MEKK2 mutant | percent response, % at 10 µM | actives 0.35% (n = 290,000) | AID 1530; in the data active = percent response above about 24%, passing the limit was not always enough
MEKK3 PB1 HTS: raises or lowers MEK5 binding to the human MEKK3 PB1 domain; actives 1.4% (n = 290,000); binding response (% of control), % at 10 µM; bead-based flow cytometry, Alexa488-MEK5 binding to MEKK3; actives lie on both sides; 0 = blocked by unlabeled MEK5, 100 = vehicle; AID 1529; Q99759;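 active = binding response more than 3 SD above or below the average of its plate-row segment, actives on both sides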;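 also: Alexa488 bead fluorescence after subtracting the streptavidin-only scavenger bead signal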
VLA-4 inh: inhibition in a human VLA-4 binding assay; VLA-4 expressing cells, ligand binding flow cytometry; actives 0.2% (n = 330,000); P13612; AID 2557; inhibition, % (about 7 µM as worked out from the volumes in the protocol); in the data active = inhibition above about 50%
MEKK2wt PB1 HTS: raises or lowers MEK5 binding to wildtype human MEKK2 PB1 domain. Q9Y2U5. bead flow cytometry, Alexa488-MEK5 binding to MEKK2 WT; actives lie on both sides. binding response (% of control), % at 10 µM. actives 1.1% (n = 290,000); in the data active = binding response below about 67% or above about 130%
VLA-4 mod pick: confirmation of allosteric modulators of human VLA-4 integrin. shares compounds with VLA-4 inh. U937 cells, HUTS-21 LIBS mAb binding, flow cytometry; LDV ligand present at threefold Kd. inhibition, % at 6.7 µM. actives 2% (n = 1,300); in the data active = inhibition above about 40%;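 also: 0% = ligand without compound and 100% = no ligand background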
* hit, by the source's call. An excerpt weighted towards active compounds, which were near 2.2% of everything screened.

How did O=C(Nc1cc(S(=O)(=O)N2CCOCC2)ccc1N1CCOCC1)c1ccccc1Cl do in these assays?
VLA-4 inh: 1.8

How did O=C1CC(NS(=O)(=O)c2cc(F)ccc2F)CN1c1cccc(F)c1 (centres undefined) do in these assays?
VLA-4 inh: 0.8

Results for O=S(=O)(c1cccc(-c2n[nH]c(=S)n2-c2ccc(OC(F)(F)F)cc2)c1)N1CCOCC1 ?
VLA-4 inh: 4.9

How did COc1ccc(C(=O)COC(=O)Cn2cnc3ccccc3c2=O)c(OC)c1 do in these assays?
VLA-4 inh: 3.4

How did CCC(C)C(NC(=O)c1ccc(Cl)cc1)C(=O)O (centres undefined) do in these assays?
MEKK2mut PB1 HTS: 6.0; MEKK3 PB1 HTS: 99.0; VLA-4 inh: 93.2*; MEKK2wt PB1 HTS: 102.0; VLA-4 mod pick: 3.3

Results for CC(C)=CCCC(C)CN1CCC(O)CC1 (centres undefined) ?
MEKK2mut PB1 HTS: 6.0; MEKK3 PB1 HTS: 103.0; VLA-4 inh: 26.5; MEKK2wt PB1 HTS: 102.0

Results for COc1cc(C(=O)N2CCC(C(=O)Nc3cccc(C(C)=O)c3)CC2)cc(OC)c1OC ?
MEKK2mut PB1 HTS: -14.0; MEKK3 PB1 HTS: 83.0; VLA-4 inh: 93.6*; MEKK2wt PB1 HTS: 87.0; VLA-4 mod pick: 6.3

What do the screens show for `CCC(=O)c1cn(CC(=O)Nc2ccc(OC)cc2)c2ccccc12`?
MEKK2mut PB1 HTS: -1.0; MEKK3 PB1 HTS: 102.0; VLA-4 inh: 57.2*; MEKK2wt PB1 HTS: 103.0; VLA-4 mod pick: 8.4

Results for O=C(COC(=O)COc1ccccc1F)NCc1ccco1 ?
VLA-4 inh: 3.3

How did COC(=O)c1cn(CC(=O)Nc2ccccc2C)c2ccccc12 do in these assays?
MEKK2mut PB1 HTS: 2.0; MEKK3 PB1 HTS: 107.0; VLA-4 inh: 21.0; MEKK2wt PB1 HTS: 107.0; VLA-4 mod pick: 4.0

Results for CC(=O)Nc1nc(COc2ccc3ccccc3c2)cs1 ?
MEKK2mut PB1 HTS: -1.0; MEKK3 PB1 HTS: 103.0; VLA-4 inh: 56.2*; MEKK2wt PB1 HTS: 100.0; VLA-4 mod pick: 5.4

How did CCNC(=S)N/N=C/c1ccc(OCC(=O)Nc2ccc(OC)cc2)c(OC)c1 do in these assays?
MEKK2mut PB1 HTS: 1.0; MEKK3 PB1 HTS: 103.0; VLA-4 inh: -14.7; MEKK2wt PB1 HTS: 102.0

How did Cc1c(NC(=O)COc2ncnc3c(Cl)cc(Cl)cc23)c(=O)n(-c2ccccc2)n1C do in these assays?
MEKK2mut PB1 HTS: 1.0; MEKK3 PB1 HTS: 99.0; VLA-4 inh: 5.0; MEKK2wt PB1 HTS: 99.0; VLA-4 mod pick: 2.6

Results for CCOC(=O)c1sc2nc(C)nc(SCC(=O)N(C)C3CCS(=O)(=O)C3)c2c1C (centres undefined) ?
MEKK2mut PB1 HTS: -10.0; MEKK3 PB1 HTS: 82.0; VLA-4 inh: 42.5; MEKK2wt PB1 HTS: 78.0; VLA-4 mod pick: -10.2

What do the screens show for `CCOc1ccc(NC(=O)COC(=O)c2c(OC)cccc2OC)cc1`?
MEKK2mut PB1 HTS: -2.0; MEKK3 PB1 HTS: 104.0; VLA-4 inh: -6.1; MEKK2wt PB1 HTS: 102.0; VLA-4 mod pick: -15.7

What do the screens show for `CS/C(N)=N/N=C/c1cc(C)ccc1O`?
MEKK2mut PB1 HTS: -24.0; MEKK3 PB1 HTS: 61.0; VLA-4 inh: 2.2; MEKK2wt PB1 HTS: 68.0

How did Cc1cc(C)n2nc(SCC(=O)NC3CCCCC3C)nc2n1 (centres undefined) do in these assays?
MEKK2mut PB1 HTS: 6.0; MEKK3 PB1 HTS: 100.0; VLA-4 inh: 12.4; MEKK2wt PB1 HTS: 101.0

How did COc1ccc(CNc2ncc(-c3ccc(F)cc3)n2C)c2ccccc12 do in these assays?
MEKK2mut PB1 HTS: 16.0; MEKK3 PB1 HTS: 105.0; VLA-4 inh: -1.4; MEKK2wt PB1 HTS: 129.0

How did COc1ccc(-c2nc(C)ncc2-c2ccc(Cl)cc2)c(O)c1 do in these assays?
MEKK2mut PB1 HTS: 7.0; MEKK3 PB1 HTS: 111.0; VLA-4 inh: 67.7*; MEKK2wt PB1 HTS: 107.0; VLA-4 mod pick: 20.6

How did COc1ccc(-c2coc3cc4oc(=O)cc(C)c4cc23)cc1F do in these assays?
MEKK2mut PB1 HTS: 5.0; MEKK3 PB1 HTS: 102.0; VLA-4 inh: -9.6; MEKK2wt PB1 HTS: 104.0
